The record followed here is PubChem BioAssay (Tox21).

A short description of assay [1]: qHTS assay for small molecules that induce genotoxicity in human embryonic kidney cells expressing luciferase-tagged ATAD5 (AID 651632). Also: nearly all actives have a fitted effect of over 15% in size. Summed up: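 HEK293T cells carrying a luciferase reporter tagged to ATAD5 were exposed to compound or DMSO vehicle for 16 hr at 37C, 5% CO2. Amplite was added, and after 30 min at room temperature luciferase activity was read as a marker of ATAD5 induction.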

Assay [2] can be described thus: qHTS assay for small molecule agonists of the p53 signaling pathway - cell viability (AID 651633; calls by dose curve; also: nearly all actives have a fitted effect of over 30% in size; also: potency is read from the fitted curve at half-maximal effect). Summed up:
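Viability counter-read: CellTiter-Glo luminescence (30 min, room temperature) in the same p53RE-bla plates. These plates had been exposed to compounds for 16 h at 37 C.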

Assay [3] in a line: qHTS assay for small molecules that induce genotoxicity in human embryonic kidney cells expressing luciferase-tagged ATAD5 - cell viability (AID 651634; calls by dose curve; also: nearly all actives have a fitted effect of over 25% in size). The gist of the method:
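HEK293T cells expressing luciferase-tagged ATAD5 were exposed to compound or DMSO for 15.5 hr at 37C, 5% CO2. Viability was then read as live-cell protease activity by CellTiter-Fluor fluorescence after 30 min at 37C.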

Assay [4] can be described thus: qHTS assay for small molecule disruptors of the mitochondrial membrane potential - cell viability (AID 720634; calls by dose curve; also: nearly all actives have a fitted effect of over 20% in size; also: potency is read from the fitted curve at half-maximal effect). Summed up: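 HepG2 cells seeded overnight at 37 C, then exposed to compound or DMSO for 1 hr at 37 C, 5% CO2. m-MPI dye added, then CellTiter-Glo for 30 min at room temperature; viability read as ATP luminescence.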
A short description of assay [5]: qHTS assay for small molecule disruptors of the mitochondrial membrane potential (AID 720635). Also: potency is read from the fitted curve at half-maximal effect. Summed up: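 Mitochondrial membrane potential tracked with Mito-MPS dye, red aggregates (ex 540/em 590 nm) against green monomers (ex 490/em 535 nm). Compound treatment 1 hr at 37C, dye 30 min in HepG2.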
Assay [6] is described as follows: qHTS assay to test for compound auto fluorescence at 590 nm (red) in HepG2 cells (AID 720674). Summed up:
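1 hr compound incubation on HepG2 cells, 37 C, 5% CO2; plate read ex 540 nm / em 590 nm; intensities reported as Rose Bengal sodium equivalents.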

Assay [7] is described as follows: qHTS assay to test for compound auto fluorescence at 535 nm (green) in HepG2 cells (AID 720675).
Assay [8] is described as follows: qHTS assay to test for compound auto fluorescence at 460 nm (blue) in HEK293 cells (AID 720678). Summed up: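 HEK293 cells (2,000/well, medium with 10% dialyzed FBS) attached 4-5 hr, then exposed to compound overnight at 37C, 5% CO2. Blue fluorescence read at 405/460 nm, with triamterene as reference fluorophore.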
Assay [9] is described as follows: qHTS assay to test for compound auto fluorescence at 590 nm (red) in HEK293 cells (AID 720679). The gist of the method:
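HEK293 cells (2,000/well, 10% dialyzed FBS) attached 4-5 hr, then dosed with compound or DMSO and incubated overnight at 37C, 5% CO2. Red fluorescence read at 540/590 nm, Rose Bengal sodium as reference fluorophore.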

Assay [10] can be described thus: qHTS assay to test for compound auto fluorescence at 535 nm (green) in HEK293 cells (AID 720680).
A short description of assay [11]: qHTS assay to test for compound auto fluorescence at 460 nm (blue) in HEK293 cell free culture (AID 720681). Summed up:
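Blue fluorescence (Ex 405/Em 460 nm, triamterene-equivalent) was read immediately after pin transfer of compound or DMSO into medium (DMEM, 10% FBS) without cells.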

Assay [12] can be described thus: qHTS assay to test for compound auto fluorescence at 535 nm (green) in HEK293 cell free culture (AID 720682). Summed up:
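Green-label autofluorescence (485 nm excitation, 535 nm emission) measured on compound added to cell-free culture medium (DMEM, 10% FBS). Output is expressed relative to fluorescein.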

Assay [13] can be described thus: qHTS assay to test for compound auto fluorescence at 590 nm (red) in HEK293 cell free culture (AID 720683). The gist of the method: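 Red-channel autofluorescence of compounds in culture medium (DMEM, 10% FBS), no cells, measured at 540/590 nm. Rose Bengal sodium is the reference fluorophore for equivalence.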
The nature of assay [14]: qHTS assay to test for compound auto fluorescence at 590 nm (red) in HepG2 cell free culture (AID 720684). Summed up:
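Plate contents were MEM with 10% FBS plus test compound or DMSO, no cells. Fluorescence was recorded with 540 nm excitation and 590 nm emission.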

Assay [15] is described as follows: qHTS assay to test for compound auto fluorescence at 460 nm (blue) in HepG2 cell free culture (AID 720685). Summed up: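 Compound (23 nL) or DMSO pinned into cell-free MEM with 10% FBS; blue fluorescence read at 405/460 nm excitation/emission, expressed as auto-fluorescence equivalency to triamterene.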
Assay [16] is described as follows: qHTS assay to test for compound auto fluorescence at 460 nm (blue) in HepG2 cells (AID 720687). The gist of the method: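 Blue-channel autofluorescence (Ex/Em 405/460 nm, triamterene-equivalent) was measured after 1 hr compound exposure at 37 C, 5% CO2. Cells were HepG2, plated overnight at 37 C in MEM plus 10% FBS.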
Assay [17] has as its target Glucocorticoid receptor (Homo sapiens) (UniProt P04150). As to the kind of experiment: qHTS assay to identify small molecule agonists of the glucocorticoid receptor (GR) signaling pathway (AID 720691; active = well fitted activation curve with a large enough effect in the signal ratio in the repeat runs, not every such curve was filed as active; the % refers to the signal ratio). The gist of the method:
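GR-bla HeLa cells (beta-lactamase reporter under glucocorticoid response element) were plated 4 h at 37 C/5% CO2, given compounds in DMSO, and incubated 18 h at 37 C. LiveBLAzer B/G FRET substrate was added for 2 h at room temperature, then fluorescence intensity read.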

Assay [18] has the same target. As to the kind of experiment: qHTS assay to identify small molecule antagonists of the glucocorticoid receptor (GR) signaling pathway (AID 720692; active = well fitted inhibition curve with a large enough effect in the signal ratio in the repeat runs, not every such curve was filed as active; the % refers to the signal ratio). Summed up: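 GR-bla HeLa cells (beta-lactamase reporter under glucocorticoid response element) were pre-plated 4 h at 37 C, treated with compounds plus 5 nM dexamethasone (final) for 18 h, then read by LiveBLAzer B/G FRET fluorescence after 2 h.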

A short description of assay [19]: qHTS assay to test for compound auto fluorescence at 535 nm (green) in HepG2 cell free culture (AID 720686).

Molecules are shown by their SMILES. Values joined by “and” are separate entries in the source; they are usually repeats but may differ in a detail not shown here. Identical values can stand only once. Results filed as inconclusive are left out. Active and inactive are the calls of the source. Unless noted, calls follow the shape of the dose curve; as a rule, active = well fitted curve in the direction sought with a large enough effect in the repeat runs; inconclusive = weak or mixed curves; inactive = no such curve, though single readings can be large; an effect the other way counts as inactive or inconclusive.

Chain of Glucocorticoid receptor (Homo sapiens) (P04150 whole entry, looked up): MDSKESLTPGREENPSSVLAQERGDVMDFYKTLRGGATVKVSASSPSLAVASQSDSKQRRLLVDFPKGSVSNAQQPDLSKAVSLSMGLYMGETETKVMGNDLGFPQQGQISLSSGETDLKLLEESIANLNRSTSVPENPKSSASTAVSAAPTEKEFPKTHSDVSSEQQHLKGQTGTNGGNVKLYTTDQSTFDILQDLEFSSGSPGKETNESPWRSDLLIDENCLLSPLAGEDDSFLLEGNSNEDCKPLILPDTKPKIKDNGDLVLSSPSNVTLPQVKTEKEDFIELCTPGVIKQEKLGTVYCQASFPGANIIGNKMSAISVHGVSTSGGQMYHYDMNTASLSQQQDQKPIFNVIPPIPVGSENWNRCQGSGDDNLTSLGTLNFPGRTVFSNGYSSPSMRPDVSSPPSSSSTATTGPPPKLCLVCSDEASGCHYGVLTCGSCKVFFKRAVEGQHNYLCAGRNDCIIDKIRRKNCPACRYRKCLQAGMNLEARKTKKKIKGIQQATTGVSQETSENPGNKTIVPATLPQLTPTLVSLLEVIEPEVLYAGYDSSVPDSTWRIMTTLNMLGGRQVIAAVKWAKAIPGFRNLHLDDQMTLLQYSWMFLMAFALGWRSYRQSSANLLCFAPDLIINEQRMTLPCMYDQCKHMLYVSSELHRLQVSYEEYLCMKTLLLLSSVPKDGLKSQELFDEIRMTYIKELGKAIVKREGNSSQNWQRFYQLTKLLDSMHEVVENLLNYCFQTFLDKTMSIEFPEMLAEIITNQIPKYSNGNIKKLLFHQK

Take `CCOC(=O)c1ccccc1N`: the Potency result in assay [1], in assay [2], in [3], in [4], in assay [5] and in assay [8] was “inactive” each time. The Potency entry in assay [11], in assay [15], in assay [16] and in assay [18] was “inactive” in each case. In addition, the compound was classed as inactive in assay [6], in [7], in assay [9], in [10], in [12] and in [13]. Besides, the compound was called inactive in [14] and in assay [17].

For the compound `CC(C)(O)C(=O)Nc1ccc([N+](=O)[O-])c(C(F)(F)F)c1`, the Potency entry in [1], in assay [2], in assay [3], in assay [8], in [11] and in assay [15] was “inactive” in each case. For the same compound, the Potency result in [16] is “inactive”. In addition, the Potency in [5] was 15.7 µM (active) and 17.8 µM (active). Further, the compound was classed as inactive in assay [6], in [7], in assay [9], in [10], in assay [12] and in assay [13]. The compound was classed as inactive in assay [14].

`O=C1C(Cl)=C(Cl)C(=O)c2ccccc21`: the Potency entry in assay [1], in assay [3], in [11], in assay [15] and in assay [16] was “inactive” in each case. The Potency is 6.88 µM (active) and 21.7 µM (active) in assay [2]; 13.7 µM (active) and 15.4 µM (active) in assay [4]; 3.87 µM (active) and 4.86 µM (active) in [5]. Also, the outcome in assay [6], in assay [7], in assay [9], in [10], in assay [12] and in [13] was inactive. The outcome in assay [14] was inactive.

As to `COP(=S)(OC)SCn1nnc2ccccc2c1=O`, the Potency result in assay [1], in assay [2], in assay [3], in [8], in assay [11] and in [15] was “inactive” throughout. In addition, the Potency entry in assay [16] is “inactive”. The result in [6], in assay [7], in [9], in assay [10], in [12] and in assay [13] was inactive. Also, the call in assay [14] was inactive.

Consider `CC1(C)Cc2cccc(O)c2O1`, for which the Potency result in assay [1], in assay [2], in assay [3], in [4], in assay [5] and in [8] was “inactive” in each case. Moreover, the Potency result in [11], in assay [15] and in assay [16] was “inactive” throughout. The compound was classed as inactive in assay [6], in [7], in [9], in assay [10], in assay [12] and in [13]. Further, the call in [14] was inactive.

Turning to `CC(C)COC(=O)c1ccccc1C(=O)OCC(C)C`, the Potency entry in assay [1], in [2], in assay [3], in assay [4], in [8] and in [11] was “inactive” each time. Further, the Potency result in [15], in [16] and in assay [18] was “inactive” in each case. Moreover, the Potency in assay [5] is 68.6 µM (active). The outcome in assay [6], in [7], in assay [9], in [10], in assay [12] and in [13] was inactive. Further, the compound was classed as inactive in [14], in assay [19] and in assay [17].

`N#Cc1cccnc1`: the Potency entry in [1], in assay [2], in assay [3], in [4], in assay [5] and in assay [8] was “inactive” each time. Moreover, the Potency result in [11], in assay [15], in assay [16] and in assay [18] was “inactive” in each case. For the same compound, the compound was called inactive in [6], in assay [7], in assay [9], in [10], in [12] and in assay [13]. Besides, the call in [14] and in [17] was inactive.
